Source: PubChem BioAssay AID1974 (The Scripps Research Institute Molecular Screening Center, 2009)
The whole screen tested about 300,000 compounds, of which about 3,200 (1.1%) were called active. The sample holds actives, similar compounds and a random draw of the others, so the mix is not that of the screen.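 Rule for the calls: active = inhibition above the campaign mean inhibition plus 3 SD (cut at about 35% in these data); inactive = the rest.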

target: Glutathione S-transferase omega-1 (Homo sapiens) (UniProt P78417); test: inhibitors of recombinant GSTO1, primary screen, counter-screen for RBBP9 inhibitor project, biochemical, fluorescence polarization (AID 1974); details: recombinant GSTO1, activity-based probe fluorescence polarization; at 5.96 µM; active compounds read high;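 note: 0% = GSTO1-1 with DMSO and 100% = wells lacking GSTO1-1 enzyme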
Sequence (P78417 whole entry, looked up): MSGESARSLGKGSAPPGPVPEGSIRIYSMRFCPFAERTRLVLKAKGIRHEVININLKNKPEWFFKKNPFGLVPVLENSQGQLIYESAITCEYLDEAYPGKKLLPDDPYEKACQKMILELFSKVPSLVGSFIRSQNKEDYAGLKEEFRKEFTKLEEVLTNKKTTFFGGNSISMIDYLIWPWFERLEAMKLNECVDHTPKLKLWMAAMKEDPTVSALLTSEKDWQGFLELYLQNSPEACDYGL

Compound	inhibition
CC(C)CCN1CCN=C1N(C)C	-2.91% (inactive)
CCn1c(SC(C)C(=O)Nc2ccc(N3CCOCC3)cc2)nnc1-c1ccco1 (stereo not drawn)	-7.32% (inactive)
CC1(OC(=O)CCc2ccccc2)C(=O)C=C2C=C(c3ccc(C#N)cc3)N(CCc3ccccn3)C=C2C1=O (stereo not drawn)	27.9% (inactive)
Cc1nn(C)c(C)c1NS(=O)(=O)c1ccc(OC(F)(F)F)cc1	5.1% (inactive)
CC(C)CNC(=O)C(=O)Nc1ccc(N(C)C)cc1	4.12% (inactive)
OCC[C@H]1C[C@@H](O)[C@H](O)[C@@]2(OCCc3ccccc32)O1	7.38% (inactive)
COc1ccc(-c2c(NC(=O)c3ccco3)oc3ccc(Cl)cc3c2=O)cc1	-7.76% (inactive)
O=C(CCl)NNc1cccc(Cl)n1	50.5% (active)
CC(C)(C)c1ccc(C(=O)NCc2ccco2)cc1	-7.66% (inactive)
N#CC1(NC(=O)COC(=O)CSc2ccc(F)cc2)CCCCC1	6.75% (inactive)
CCOC(=O)COc1cc(O)c2c(=O)cc(-c3ccccc3)oc2c1	4.45% (inactive)
C#CCOCCOCCOCCNc1nc(N2CCN(C(=O)CCCCCCCCCCNC(=O)[C@H](CCCCN)n3cc(C)nn3)CC2)nc(N2CCN(C(=O)CCCCCCCCCCNC(=O)[C@H](CO)n3cc(CCCSC)nn3)CC2)n1	4.17% (inactive)
C/C(=N/Nc1ccc(Cl)cc1)c1cnnc(-c2ccccc2)n1	-2.69% (inactive)
Cc1[nH][nH]c(=O)c1C(c1ccc(-c2ccc(Cl)cc2)o1)c1c(C)[nH][nH]c1=O	65.6% (active)
CCN(CC(=O)Nc1c(F)cccc1F)C(=O)C1CCC1	0.37% (inactive)
CCCCn1c(N)c(N(CC(C)C)C(=O)c2cnc(C)cn2)c(=O)[nH]c1=O	-0.67% (inactive)
COc1ccccc1CCC(=O)OCC(=O)N1CCN(S(=O)(=O)c2ccc(C)cc2C)CC1	8.7% (inactive)
CCC1(CC)Cc2ccccc2-c2nc(CCl)[nH]c(=O)c21	84.7% (active)
O=S(=O)(Nc1ccc(O)c2ccccc12)c1ccc(OC(F)(F)F)cc1	67.3% (active)
COc1cc(/C=C2/C(=O)NN(c3cccc(Cl)c3)C2=O)cc(Br)c1O	-21.9% (inactive)

Compound	inhibition
O=C(CN1C(=O)NC2(CCCC2)C1=O)OCCOc1ccc(F)cc1	8.87% (inactive)
CC1C(=O)Nc2ccccc2N1C(=O)c1c(F)cccc1F (stereo not drawn)	4.45% (inactive)
CCCCN(C1CCS(=O)(=O)C1)S(=O)(=O)c1ccc(C(C)C)cc1 (stereo not drawn)	-0.04% (inactive)
O=C(Cc1cc(=O)[nH][nH]1)N/N=C/c1ccccc1[N+](=O)[O-]	49.5% (active)
COc1ccc(NC(=O)CCC(=O)N2CCN(S(=O)(=O)c3ccc(C)cc3)CC2)c(OC)c1	-6.89% (inactive)
CCN(CC)CCn1c2c(c(SCC(=O)Nc3nc4ccccc4s3)nc1=O)CCCC2	-6.43% (inactive)
Cc1ccc(NC(=O)C(C)OC(=O)Cc2c[nH]c3ccccc23)cc1S(=O)(=O)N1CCOCC1 (stereo not drawn)	11.7% (inactive)
Cc1cc(C(=O)N/N=C/c2ccc(O)c([N+](=O)[O-])c2)c(C)n1-c1ccc(F)cc1	23.2% (inactive)
CCCNC(=O)c1c(N)n(-c2ccc(S(N)(=O)=O)cc2)c2nc3ccccc3nc12	-3.18% (inactive)
COc1cc(NC(=O)CSC(=S)N2CCCC2)c(OC)cc1Cl	1.86% (inactive)
CCN(CC(=O)Nc1c(F)cccc1F)C(=O)CN1c2cccc3cccc(c23)S1(=O)=O	0.89% (inactive)
CCn1c(SCC(=O)N/N=C/c2ccncc2)nc2ccccc21	-0.27% (inactive)
Cc1n[nH]c(=O)c2c(NC(=O)CSc3ccccc3F)oc(C)c12	-2.53% (inactive)
CC(C)N(Cc1ccccc1)C(=O)COC(=O)c1ccccc1SCC(=O)N1CCCC1	8.57% (inactive)
COc1ccc(S(=O)(=O)/N=C2\C=C(NS(=O)(=O)c3ccccc3)C(=O)c3ccccc32)cc1	58.3% (active)
Clc1ccccc1CSc1nnc(-c2ccco2)c(-c2ccco2)n1	53% (active)
CN(C)CCn1c2c(c(SCC(=O)NCc3ccccc3)nc1=O)CCC2	0.7% (inactive)
Cc1nn(CC(=O)Nc2nc3ccccc3s2)c(C)c1[N+](=O)[O-]	11.3% (inactive)
C#CCOCCOCCOCCNc1nc(N2CCN(C(=O)Cn3cc(CCCCN)nn3)CC2)nc(N2CCN(C(=O)[C@H](CCCCN)n3cc(CCC(=O)O)nn3)CC2)n1	6.12% (inactive)
CCOc1ccc(/C=N/NC(=O)CSc2ccccn2)cc1O	1.26% (inactive)

Compound	inhibition
CN1c2ccc(C=O)c3c(C=O)ccc(c23)N(C)C1(C)C	72.9% (active)
Cc1ccccc1NCC(=O)N/N=C\c1ccc([N+](=O)[O-])s1	15.2% (inactive)
CCN(C(=O)CSc1nnc(-c2ccc(OC(F)F)cc2)n1N)C1CCS(=O)(=O)C1 (stereo not drawn)	-5.72% (inactive)
CC1(C)Cc2ccccc2-c2nc(CN3CCOCC3)[nH]c(=O)c21	-0.05% (inactive)
Cc1ccc(S(=O)(=O)C(C#N)c2nc3ccccc3nc2N2CCCC2)cc1C (stereo not drawn)	51.4% (active)
CCOC(=O)c1c(C)oc2cc(Sc3ccccc3)c(O)c(O)c12	47.9% (active)
Cc1ccc2c(c1)N(CC(=O)NCC1CCCO1)C(=O)CO2 (stereo not drawn)	-3.07% (inactive)
CSc1ccccc1NC(=O)c1cnc2sc(C)cn2c1=O	-0.65% (inactive)
O=C(O)c1[nH]c2ccccc2c1C(c1cccc(O)c1)c1c(C(=O)O)[nH]c2ccccc12	50.4% (active)
COc1ccccc1CN1CC(C(=O)NCCc2cn[nH]c2)CCC1=O (stereo not drawn)	-2.71% (inactive)
O=C(NCc1ccccn1)c1ccc2nc(-c3ccco3)c(-c3ccco3)nc2c1	82.7% (active)
COc1ccc(CNC(=O)CNC(=O)c2sc3ccccc3c2Cl)cc1OC	-3.56% (inactive)
Cc1csc(NC(=O)CSc2nc(=O)n(CCCN(C)C)c3c2CCC3)n1	10.8% (inactive)
COc1ccc(S(=O)(=O)N2CCCCC2)cc1NC(=O)COc1ccccc1	-8.4% (inactive)
COc1ccc(NC(=O)CSc2nc3ccccc3c(=O)n2C)cc1	-2.78% (inactive)
Cc1cc(C)n2nc(C(=O)OCC(=O)N(CCC#N)c3ccc(F)cc3)nc2n1	7.91% (inactive)
CN(C)C1=NC[C@H](Cc2ccccc2)N1CCc1ccc(F)cc1	0.73% (inactive)
O=C(CCCn1c(SCC(=O)c2ccccc2)nc2ccccc2c1=O)NCC1CCCO1 (stereo not drawn)	-0.93% (inactive)
